Unmarked numbers belong to inactive results. Results filed as inconclusive are left out. Where a call stands in place of a potency, no number is given. The source made the active and inactive calls. Unless noted, calls come from the whole dose curve.
Columns and labels:
[1] = Nuclear factor erythroid 2-related factor 2/antioxidant responsive element (Nrf2/ARE) small molecule agonists: qHTS cell viability counter screen in human keratinocytes (AID 1919968; active = well fitted curve in the direction sought with a large enough effect in the repeat runs; an effect the other way counts as inactive or inconclusive; note: nearly all actives have a fitted effect of over 55% in size; note: potency is the fitted concentration of half-maximal effect)
In short: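 Cytotoxicity was multiplexed with the Nrf2/ARE luciferase assay in the same wells. Stably transfected HaCaT keratinocytes were treated with test compounds for 23 h at 37 C. Cell viability was then measured by CellTiter-Fluor fluorescence.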

[2] = biological target: Gonadotropin-releasing hormone receptor (Homo sapiens) (UniProt P30968); test: Human gonadotropin-releasing hormone receptor (GnRHR) small molecule agonists, calcium flux assay in GnRHR-HEK293 cells (AID 1920063); note: nearly all actives have a fitted effect of over 35% in size
Gonadotropin-releasing hormone receptor (Homo sapiens), sequence (P30968 whole entry, looked up): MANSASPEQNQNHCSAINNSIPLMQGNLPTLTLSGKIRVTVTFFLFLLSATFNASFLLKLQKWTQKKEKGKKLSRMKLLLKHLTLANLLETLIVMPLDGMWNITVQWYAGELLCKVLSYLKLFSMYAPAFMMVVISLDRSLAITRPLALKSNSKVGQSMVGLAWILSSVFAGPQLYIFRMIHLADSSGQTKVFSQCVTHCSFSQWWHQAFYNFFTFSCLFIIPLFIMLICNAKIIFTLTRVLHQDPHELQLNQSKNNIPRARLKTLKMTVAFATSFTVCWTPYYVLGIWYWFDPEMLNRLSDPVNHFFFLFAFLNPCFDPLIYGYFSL
In short: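 Agonist activity was measured as intracellular calcium flux in HEK293 cells engineered to stably express human GnRHR. After dye loading for 1 hour at 37 C, compounds in DMSO were added and fluorescence was followed for 3 minutes.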

[3] = biological target: KiSS-1 receptor (Homo sapiens) (UniProt Q969F8); test: Human kisspeptin (KISS1R) small molecule agonists, calcium flux assay in KISS1R-HEK293 cells (AID 1920064; active = well fitted curve in the direction sought with a large enough effect in the repeat runs; an effect the other way counts as inactive or inconclusive)
KiSS-1 receptor (Homo sapiens), sequence (Q969F8 whole entry, looked up): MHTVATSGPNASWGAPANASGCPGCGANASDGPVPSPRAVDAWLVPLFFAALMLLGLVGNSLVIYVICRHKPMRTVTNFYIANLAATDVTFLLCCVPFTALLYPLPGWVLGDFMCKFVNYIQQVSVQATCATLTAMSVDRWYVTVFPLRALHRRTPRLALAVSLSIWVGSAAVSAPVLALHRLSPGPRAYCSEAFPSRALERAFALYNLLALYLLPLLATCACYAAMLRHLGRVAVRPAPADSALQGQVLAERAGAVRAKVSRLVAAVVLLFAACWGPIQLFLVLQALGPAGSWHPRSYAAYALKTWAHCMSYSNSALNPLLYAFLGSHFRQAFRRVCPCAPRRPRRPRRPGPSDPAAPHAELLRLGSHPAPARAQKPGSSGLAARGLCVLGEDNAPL
In short: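 Agonist activity is monitored as intracellular calcium rise in engineered HEK293 cells carrying human KISS1R. Cells are dye-loaded for 1 h at 37 C before compound addition, and fluorescence is recorded for 3 min.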

[4] = G protein-coupled receptor (GPCR) small molecule agonists, calcium flux assay: HEK293 wild type cell line counter screen (AID 1920065)
In short: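 Seed cells, incubate 18 h (37 C, 5% CO2); add calcium dye, 1 h at 37 C; pin-transfer compounds, ATP control or DMSO; read fluorescence 480/540 nm each second for 3 min.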

[5] = p53 small molecule agonists, cell-based qHTS assay with human liver microsomes (AID 1963577);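 note: p53 response element beta-lactamase reporter cells with liver microsomes plus NADPH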
In short: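 p53RE-bla cells; 5 h settle, 37 C/5% CO2; cpd + HLM 0.5 mg/mL + NADPH 0.5 mg/mL (final); 16 h 37 C; LiveBLAzer 2 h RT dark; fluorescence readout.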

[6] = p53 small molecule agonists, cell-based qHTS assay with rat liver microsomes (AID 1963578)
In short: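 Rat liver microsome activation: microsomes 0.5 mg/mL, NADPH 0.5 mg/mL final; p53RE-bla cells, 16 h 37 C; LiveBLAzer readout, 2 h RT dark.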

[7] = p53 small molecule agonists, cell-based qHTS assay with human liver microsomes: qHTS cell viability counter screen (AID 1963579); note: nearly all actives have a fitted effect of over 45% in size
In short: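 Luminescent CellTiter-Glo read-out, 30 min at room temperature, gauged cytotoxicity in p53RE-bla cells exposed 16 h at 37 C to DMSO-dissolved compounds with metabolic activation by human liver microsomes and NADPH, each 0.5 mg/mL final.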

[8] = p53 small molecule agonists, cell-based qHTS assay with rat liver microsomes: qHTS cell viability counter screen (AID 1963580); note: nearly all actives have a fitted effect of over 45% in size
In short: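 Rat liver microsome (0.5 mg/mL final) and NADPH (0.5 mg/mL final) co-incubation with compounds for 16 h at 37 C on HCT-116 p53RE-bla cells; cytotoxicity taken from intracellular ATP luminescence.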

[9] = p53 small molecule agonists, cell-based qHTS assay: qHTS cell viability counter screen (AID 1963581); note: nearly all actives have a fitted effect of over 45% in size
In short: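 Viability was counter-screened in parallel with the p53 agonist reporter by measuring intracellular ATP luminescence in the same HCT-116 p53RE-bla wells after 16 h compound treatment at 37 C.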

[10] = biological target: 5-hydroxytryptamine receptor 2A (Homo sapiens) (UniProt P28223); test: 5-hydroxytryptamine receptor 2A (HTR2A) small molecule antagonists, cell-based qHTS assay (AID 1963586); note: nearly all actives have a fitted effect of over 45% in size
5-hydroxytryptamine receptor 2A (Homo sapiens), sequence (P28223 whole entry, looked up): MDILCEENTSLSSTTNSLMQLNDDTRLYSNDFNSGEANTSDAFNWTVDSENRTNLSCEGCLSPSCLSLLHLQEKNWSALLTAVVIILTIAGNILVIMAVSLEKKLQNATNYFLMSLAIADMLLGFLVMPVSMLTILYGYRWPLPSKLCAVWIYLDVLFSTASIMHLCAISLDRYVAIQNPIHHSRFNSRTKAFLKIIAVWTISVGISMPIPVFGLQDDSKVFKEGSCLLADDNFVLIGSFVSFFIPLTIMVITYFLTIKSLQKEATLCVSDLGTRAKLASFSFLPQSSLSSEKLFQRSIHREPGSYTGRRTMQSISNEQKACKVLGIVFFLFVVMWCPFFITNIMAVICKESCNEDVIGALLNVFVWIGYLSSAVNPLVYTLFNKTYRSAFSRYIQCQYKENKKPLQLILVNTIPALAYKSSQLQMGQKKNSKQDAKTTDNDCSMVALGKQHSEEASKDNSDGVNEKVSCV
In short: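 CHO cells stably expressing human HTR2A were plated for 18 h at 37 C, then loaded with calcium dye for 1 h. Compounds were preincubated 5 min at room temperature before DOI (4 nM solution) was added. Kinetic fluorescence was read for 3 min.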

[11] = biological target: 5-hydroxytryptamine receptor 2A (Homo sapiens) (UniProt P28223); test: 5-hydroxytryptamine receptor 2A (HTR2A) small molecule agonists, cell-based qHTS assay (AID 1963587); note: nearly all actives have a fitted effect of over 30% in size
In short: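 Kinetic calcium-flux fluorescence (2 min, 1 sec intervals) after compound addition in agonist mode. HTR2A-CHO cells were cultured 18 h, then dye-loaded 1 h at 37 C.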

[12] = biological target: Muscarinic acetylcholine receptor M1 (Homo sapiens) (UniProt P11229); test: Cholinergic receptor muscarinic 1 (CHRM1) small molecule antagonists, cell-based qHTS assay (AID 1963588); note: nearly all actives have a fitted effect of over 40% in size; note: potency is the fitted concentration of half-maximal effect
Muscarinic acetylcholine receptor M1 (Homo sapiens), sequence (P11229 whole entry, looked up): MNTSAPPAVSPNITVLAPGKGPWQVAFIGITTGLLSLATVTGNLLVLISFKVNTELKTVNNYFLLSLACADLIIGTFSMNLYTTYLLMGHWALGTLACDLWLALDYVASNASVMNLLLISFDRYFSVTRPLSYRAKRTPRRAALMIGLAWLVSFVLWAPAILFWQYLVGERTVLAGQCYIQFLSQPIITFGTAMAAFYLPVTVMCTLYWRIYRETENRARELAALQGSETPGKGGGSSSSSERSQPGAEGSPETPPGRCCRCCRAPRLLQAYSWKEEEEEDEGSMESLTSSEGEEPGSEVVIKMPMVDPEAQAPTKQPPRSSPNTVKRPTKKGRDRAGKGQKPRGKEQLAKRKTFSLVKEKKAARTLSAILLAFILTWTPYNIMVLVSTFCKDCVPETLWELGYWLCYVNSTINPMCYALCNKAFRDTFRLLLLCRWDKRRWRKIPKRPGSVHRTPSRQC
In short: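 Compounds were tested at 15 concentrations in three independent runs. Dye-loaded CHRM1-CHO cells were exposed 5 min at room temperature before stimulation by acetylcholine added at 50nM. Intracellular calcium was read kinetically on FDSS for 3 min.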

[13] = biological target: Muscarinic acetylcholine receptor M1 (Homo sapiens) (UniProt P11229); test: Cholinergic receptor muscarinic 1 (CHRM1) small molecule agonists, cell-based qHTS assay (AID 1963589); note: nearly all actives have a fitted effect of over 35% in size
In short: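 Cells were plated and incubated 18 h at 37 C/5% CO2, loaded with calcium dye for 1 h at 37 C, then treated with compounds in DMSO. Fluorescence was recorded kinetically at 1 sec intervals.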

[14] = cAMP Responsive Elements (CRE) small molecule agonists, cell-based qHTS assay (AID 1963590)
In short: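 Cells carrying a CRE-driven beta-lactamase reporter (HEK 293T) are seeded, incubated overnight (18 h), and treated with test compounds for 3 h at 37 C; reporter activity is then detected with a FRET substrate after 2 h at room temperature.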

[15] = biological target: Beta-2 adrenergic receptor (Homo sapiens) (UniProt P07550); test: Adrenergic beta2 receptor (ADRB2) small molecule antagonists, cell-based qHTS assay (AID 1963592); note: series mostly up to about 92 µM; nearly all actives have a fitted effect of over 50% in size
Beta-2 adrenergic receptor (Homo sapiens), sequence (P07550 whole entry, looked up): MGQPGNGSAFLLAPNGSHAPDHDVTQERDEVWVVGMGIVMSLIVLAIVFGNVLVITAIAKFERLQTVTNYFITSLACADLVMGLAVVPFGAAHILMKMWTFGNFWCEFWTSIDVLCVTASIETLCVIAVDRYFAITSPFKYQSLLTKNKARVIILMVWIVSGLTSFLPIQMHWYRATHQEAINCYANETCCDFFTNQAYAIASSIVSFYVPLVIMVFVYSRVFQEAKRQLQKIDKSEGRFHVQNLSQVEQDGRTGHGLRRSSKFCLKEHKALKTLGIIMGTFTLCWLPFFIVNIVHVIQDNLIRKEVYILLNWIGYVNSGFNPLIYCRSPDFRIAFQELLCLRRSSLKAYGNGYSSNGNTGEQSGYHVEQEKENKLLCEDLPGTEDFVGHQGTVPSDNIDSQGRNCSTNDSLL
In short: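 Assay format: CHO-ADRB2 cells, 18-20hr seeding at 37C/5% CO2, then compound plus 1nM isoproterenol agonist mix for 0.5hr RT. Homogeneous time-resolved fluorescence cAMP detection after 1hr, expressed as 665/615 nm ratio.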

[16] = biological target: D(2) dopamine receptor (Homo sapiens) (UniProt P14416); test: Dopamine D2 receptor (DRD2) small molecule agonists, cell-based qHTS assay (AID 1963594); note: nearly all actives have a fitted effect of over 35% in size
D(2) dopamine receptor (Homo sapiens), sequence (P14416 whole entry, looked up): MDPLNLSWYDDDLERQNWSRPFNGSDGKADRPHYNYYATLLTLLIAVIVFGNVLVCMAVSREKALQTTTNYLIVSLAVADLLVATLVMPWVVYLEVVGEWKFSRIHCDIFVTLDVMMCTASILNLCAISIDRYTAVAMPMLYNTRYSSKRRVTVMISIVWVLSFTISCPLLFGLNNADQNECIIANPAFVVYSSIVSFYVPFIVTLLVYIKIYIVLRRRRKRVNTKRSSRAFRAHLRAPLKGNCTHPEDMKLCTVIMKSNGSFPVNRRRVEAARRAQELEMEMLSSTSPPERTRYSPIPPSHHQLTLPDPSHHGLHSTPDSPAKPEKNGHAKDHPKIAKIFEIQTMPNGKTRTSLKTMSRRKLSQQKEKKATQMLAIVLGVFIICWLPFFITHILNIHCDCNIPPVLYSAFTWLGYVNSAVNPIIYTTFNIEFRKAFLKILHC
In short: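 cAMP accumulation in DRD2-HEK293 cells measured by HTRF after 1 h detection; compounds added 10 min before NKH477 (200nM […]) forskolin-analogue stimulation, 30 min at room temperature, with Ro20-1724 present at 0.1 mM final.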

[17] = biological target: D(2) dopamine receptor (Homo sapiens) (UniProt P14416); test: Dopamine D2 receptor (DRD2) small molecule antagonists, cell-based qHTS assay (AID 1963595; active = well fitted inhibition curve with a large enough effect in the signal ratio in the repeat runs, with a control signal flat; the % refers to the signal ratio)
In short: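 HEK293 cells stably expressing DRD2, preincubated with 0.1 mM Ro20-1724 and compounds 10 min, were stimulated with 200 nM NKH477 plus 12 nM quinpirole for 30 min at room temperature; cAMP measured by HTRF (665/620 nm).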

[18] = biological target: Beta-2 adrenergic receptor (Homo sapiens) (UniProt P07550); test: Adrenergic beta2 receptor (ADRB2) small molecule agonists, cell-based qHTS assay (AID 1963593); note: potency is the fitted concentration of half-maximal effect;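 for activation: CHO cells stably overexpressing human ADRB2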
In short: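 CHO cells stably over-expressing ADRB2 were plated overnight at 37C, then dosed with compounds plus a stimulation mix containing 100uM IBMX and 25uM Ro-20-1724 for 0.5hr at room temperature. cAMP was measured by HTRF competition, 1hr.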

[19] = cAMP Responsive Elements (CRE) small molecule antagonists, cell-based qHTS assay (AID 1963591; active = well fitted inhibition curve with a large enough effect in the signal ratio in the repeat runs, not every such curve was filed as active; the % refers to the signal ratio)
In short: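 Cells (CRE-bla HEK 293T, DMEM with 10% dialyzed FBS and 25 mM HEPES) are seeded and incubated 18 h. Compounds are added with NKH477 agonist at 0.25 uM final for 3 h, then FRET substrate for 2 h.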

[20] = p53 small molecule agonists, cell-based qHTS assay (AID 1963582; active = well fitted activation curve with a large enough effect in the signal ratio in the repeat runs, not every such curve was filed as active; the % refers to the signal ratio)
In short: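 Cells carrying a p53-responsive bla reporter are treated with test compounds for 16 h at 37 C; beta-lactamase activity is then detected with LiveBLAzer B/G FRET substrate after 2 h at room temperature.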

SMILES | Potency [1] | Potency [2] | Potency [3] | Potency [4] | Potency [5] | Potency [6] | Potency [7] | Potency [8] | Potency [9] | Potency [10] | Potency [11] | Potency [12] | Potency [13] | Potency [14] | Potency [15] | Potency [16] | Potency [17] | Potency [18] | Potency [19] | Potency [20]
CSc1nc(N=[N+]=[N-])nc(NC(C)C)n1 | inactive | inactive | inactive | inactive | inactive | inactive | inactive | inactive | inactive | inactive | inactive | inactive | inactive | inactive | inactive | inactive | inactive | – | – | –
CCC(COC(=O)c1cc(OC)c(OC)c(OC)c1)(c1ccccc1)N(C)C (configuration not stated) | inactive | inactive | inactive | inactive | inactive | inactive | – | inactive | inactive | inactive | inactive | – | inactive | – | inactive | inactive | inactive | – | – | –
O=C(NC(=O)c1cc(F)c(F)cc1Cl)Nc1cc(F)ccc1N1CCC(C(=O)O)CC1 | inactive | inactive | inactive | inactive | inactive | inactive | – | inactive | inactive | inactive | inactive | inactive | inactive | – | inactive | inactive | – | inactive | – | –
C[C@]12CC[C@H]3[C@@H](CCC4=CC(=O)CC[C@@H]43)[C@@H]1CC[C@@H]2OC(=O)CCc1ccco1 | inactive | inactive | inactive | inactive | inactive | inactive | inactive | inactive | inactive | inactive | inactive | 1.3 µM (active) | inactive | – | – | – | – | 2.98 µM (active) | – | –
Cc1nnc2n1-c1sc(CCc3ccc(CC(C)C)cc3)cc1C(c1ccccc1Cl)=NC2C (configuration not stated) | 7.5 µM (active) | inactive | inactive | inactive | inactive | inactive | inactive | inactive | – | – | inactive | inactive | inactive | – | inactive | – | – | – | – | –
O=C1C(=O)c2cccc3cccc1c23 | inactive | inactive | inactive | inactive | inactive | inactive | inactive | inactive | – | inactive | inactive | inactive | inactive | – | – | inactive | inactive | – | inactive | –
CC(=O)CN(CC(C)=O)N=O | inactive | inactive | inactive | inactive | inactive | inactive | inactive | inactive | – | inactive | inactive | inactive | inactive | inactive | inactive | inactive | inactive | inactive | inactive | inactive
COC(=O)C1(O)c2ccccc2-c2ccccc21 | inactive | inactive | inactive | inactive | inactive | inactive | inactive | inactive | inactive | – | inactive | inactive | inactive | inactive | inactive | inactive | inactive | – | inactive | –
Cc1cc(C)nc(Nc2ccccc2)n1 | inactive | inactive | inactive | inactive | inactive | inactive | inactive | inactive | – | – | – | – | inactive | inactive | inactive | inactive | – | – | inactive | inactive
COc1cc(C=O)cc2c1[C@H](COC(N)=O)[C@]1(OC(C)=O)ON2C[C@H]2[C@@H]1N2C(C)=O | 9.69 µM (active) | inactive | inactive | inactive | inactive | inactive | inactive | inactive | inactive | inactive | inactive | inactive | inactive | inactive | inactive | inactive | inactive | – | – | –
CS(=O)(=O)c1cc(C(F)(F)F)ccc1C(=O)c1cnoc1C1CC1 | inactive | inactive | inactive | inactive | inactive | inactive | – | inactive | inactive | inactive | inactive | – | inactive | inactive | – | – | inactive | – | inactive | inactive
Cn1[nH]nnc1=S | inactive | inactive | inactive | inactive | inactive | inactive | – | inactive | inactive | inactive | – | inactive | inactive | – | – | inactive | inactive | – | inactive | –
c1ccc(OCC2CO2)cc1 (configuration not stated) | inactive | inactive | inactive | inactive | inactive | inactive | inactive | – | inactive | inactive | inactive | inactive | – | inactive | inactive | inactive | inactive | – | inactive | inactive
C=CC(C)(CCC=C(C)C)OC(=O)c1ccccc1N (configuration not stated) | inactive | inactive | inactive | inactive | inactive | inactive | inactive | inactive | – | – | inactive | inactive | inactive | inactive | inactive | inactive | inactive | – | inactive | inactive
CC1CCCCC1NC(=O)Nc1ccccc1 (configuration not stated) | inactive | inactive | inactive | inactive | inactive | inactive | inactive | – | – | inactive | inactive | inactive | inactive | inactive | inactive | inactive | – | inactive | inactive | –
CC1(C)CN=C(NN=C(/C=C/c2ccc(C(F)(F)F)cc2)/C=C/c2ccc(C(F)(F)F)cc2)NC1 | 12.2 µM (active) | inactive | inactive | inactive | inactive | inactive | inactive | – | – | inactive | inactive | inactive | inactive | – | inactive | inactive | inactive | – | – | –
COC(=O)c1cc(Oc2ccc(Cl)cc2Cl)ccc1[N+](=O)[O-] | inactive | inactive | inactive | inactive | inactive | inactive | – | inactive | inactive | inactive | – | – | – | inactive | inactive | inactive | inactive | inactive | inactive | –
